In the library only some 6.7% were active in any assay of this set; here they are far more common.
C diff growth: C. difficile growth inhibitors, primary screen, HTS; Clostridium difficile clinical isolate growth, OD600, 24 h; active compounds read low; growth activity, negative = inhibition, % at 16 µg/mL (by protocol); hit rate 0.25% among 86,000;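 active means mean growth activity at or below -80% and every replicate also at or below -80%; inconclusive means mean at or below -80% but some replicate above -80%; inactive means mean growth activity above -80%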;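 further: 0% = DMSO wells and -100% = levofloxacin 16 µg/mL wells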
Pf Dd2 inh: P. falciparum Dd2 growth inhibitors, primary screen, SYBR Green fluorescence, single dose replicates; 72 h; active compounds read low; activity change, % at 10 µM; hit rate 2.3% among 94,000; AID 1159554, 2015; in the data active means activity change below about -80%; inconclusive means no clear call, values can overlap the other calls
T cruzi growth-1: T. cruzi intracellular proliferation inhibitors, primary screen, cell-based, beta-gal Tulahuen parasites, NIH3T3 host, luminescence; T. cruzi beta-gal in NIH3T3, GalScreen luminescence, 90 h; hit rate 5.9% among 77,000; inhibition, % at 8.34 µM;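 active means mean inhibition above about 93%, with at least 55% of replicates each passing it, limit read from the data, passing the limit was not always enough; inconclusive means only one of those two conditions holds; inactive means neither condition holds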
T cruzi growth-2: T. cruzi intracellular proliferation inhibitors, confirmation, cell-based, NIH3T3 host, beta-gal parasite, luminescence, cherry-pick. inhibition, % at 8.35 µM. T. cruzi beta-gal in NIH3T3, GalScreen luminescence, 90 h. shares compounds with T cruzi growth-1. hit rate 72% among 5,600. AID 651739, 2012;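 active means mean replicate inhibition above about 95% and at least 55% of replicates individually reaching it, limit read from the data; inconclusive means only one of the two criteria is met; inactive means neither criterion is met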
T cruzi growth-3: inhibitors of intracellular T. cruzi replication, confirmation, NIH3T3 host cells, beta-gal parasites, cherry-pick, set 2; shares compounds with T cruzi growth-1; T. cruzi beta-gal in NIH3T3, GalScreen luminescence, 90 h; inhibition, % at 2.09 µM; hit rate 21% among 5,600; AID 651740, 2012;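 active means mean inhibition above about 95%, with at least 55% of replicates also reaching it, limit read from the data; inconclusive means meets just one of the two conditions; inactive means meets neither condition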;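 further: plate controls were neutral control median for no effect and positive control median for full effect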
3T3 cytotox: cytotoxicity in mouse NIH/3T3 fibroblasts, confirmation, cytotoxicity control for T. cruzi proliferation inhibitor project, cell-based, cherry-pick, single point | shares compounds with T cruzi growth-1 | NIH/3T3 viability, CellTiter-Glo ATP luminescence, 90 h | cytotoxicity (signal decrease), % at 8.35 µM | hit rate 14% among 5,600;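 active means mean signal decrease across replicates above about 35% based on untreated-well scatter, with enough replicates individually passing, limit read from the data; inconclusive means no rule stated though some were filed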;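 further: 0% = median of neutral control wells and 100% = median of positive control wells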
NIH3T3 tox 2: NIH/3T3 fibroblast cytotoxicity, confirmation, cytotoxicity control, cell-based, cherry-pick, single point, set 2; shares compounds with T cruzi growth-1; NIH/3T3 viability, CellTiter-Glo ATP luminescence, 90 h; inhibition, % at 24.9 µM; hit rate 56% among 5,600; AID 651744, 2012;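 active means mean loss of cell viability signal at or above a set limit, and enough replicates individually reaching it; inconclusive means meets only the mean limit or only the replicate share; inactive means meets neither condition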;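 further: 0% = median of neutral control wells and 100% = median of positive control wells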
Active calls of the source: *.

What do the screens show for `C/C=C/c1ccc2c(c1)O[C@H](CN(C)Cc1ccncc1)[C@@H](C)CN([C@H](C)CO)S2(=O)=O`?
C diff growth: -5; Pf Dd2 inh: 0; T cruzi growth-1: 108*; T cruzi growth-2: 97*; T cruzi growth-3: inconclusive; 3T3 cytotox: 45*; NIH3T3 tox 2: 74*

Results for CC(=O)N1[C@H](C(=O)NC2CCC2)[C@@H](CO)[C@@H]2Cn3c(ccc(-c4ccccc4)c3=O)[C@@H]21 ?
C diff growth: -2; Pf Dd2 inh: 10; T cruzi growth-1: 21

What do the screens show for `CC1C=NC(S(=O)(=O)N2CC[C@H]3[C@@H](CO)N(C)c4ccc(C#Cc5cccnc5)cc4[C@H]32)=N1` (stereo partly drawn)?
C diff growth: -5; Pf Dd2 inh: -8; T cruzi growth-1: 14

How did CCS(=O)(=O)N1CCCCN2[C@H](CO)[C@H](c3ccc(-c4ccccc4F)cc3)[C@@H]2C1 do in these assays?
C diff growth: -6; Pf Dd2 inh: 0; T cruzi growth-1: 96*; T cruzi growth-2: 80; T cruzi growth-3: 22; 3T3 cytotox: 18; NIH3T3 tox 2: 5

How did COc1ccc2c3c(n(C)c2c1)[C@H](CO)N(C(=O)CC1CC1)CC31CCN(Cc2ccncc2)CC1 do in these assays?
C diff growth: 3; Pf Dd2 inh: -66

What do the screens show for `C[C@H](CO)N1C[C@H](C)[C@@H](CN(C)Cc2ccccc2)Oc2cc(-c3cncnc3)ccc2S1(=O)=O`?
C diff growth: -4; Pf Dd2 inh: -6; T cruzi growth-1: 113*; T cruzi growth-2: 92; T cruzi growth-3: inconclusive; 3T3 cytotox: 38*; NIH3T3 tox 2: 70*

Results for O=C(c1ccccc1F)N1CC(=O)N2[C@H](C1)[C@@H](c1ccc(-c3ccccc3)cc1)[C@@H]2CO ?
C diff growth: -8; Pf Dd2 inh: -29

How did C[C@H](CO)N1C[C@H](C)[C@H](CN(C)C(=O)Nc2ccc3c(c2)OCO3)OCCCC[C@H](C)Oc2ccc(NS(=O)(=O)c3ccc(Cl)cc3)cc2C1=O do in these assays?
C diff growth: -1; Pf Dd2 inh: -13; T cruzi growth-1: 97*; T cruzi growth-2: 113*; T cruzi growth-3: 57; 3T3 cytotox: -23; NIH3T3 tox 2: -26

What do the screens show for `COc1ccc(S(=O)(=O)Nc2ccc3c(c2)C(=O)N([C@@H](C)CO)C[C@H](C)[C@H](CN(C)S(=O)(=O)c2ccc(Cl)cc2)OCCCC[C@H](C)O3)cc1`?
C diff growth: -3; Pf Dd2 inh: -73; T cruzi growth-1: inconclusive; T cruzi growth-2: 108*; T cruzi growth-3: 91; 3T3 cytotox: 22; NIH3T3 tox 2: 21

Results for O=C(NCC1CC1)[C@H]1[C@H](CO)[C@H]2Cn3c(ccc(C4=CCCCC4)c3=O)[C@H]2N1Cc1ccccc1F ?
C diff growth: 17; Pf Dd2 inh: -32; T cruzi growth-1: 99*; T cruzi growth-2: 88; T cruzi growth-3: 17; 3T3 cytotox: 9; NIH3T3 tox 2: 66*

What do the screens show for `COc1cccc(C#Cc2ccc([C@@H]3[C@@H](CO)N(C(=O)C4CCCCC4)[C@H]3C#N)cc2)c1`?
C diff growth: 1; Pf Dd2 inh: -78; T cruzi growth-1: 88

Results for C[C@H](CO)N1C[C@H](C)[C@H](CN(C)Cc2cccc(F)c2)Oc2ncc(C#CCc3ccccc3)cc2C1=O ?
Pf Dd2 inh: -16; T cruzi growth-1: -74

What do the screens show for `COC(=O)C[C@@H]1CC[C@@H]2[C@H](COC[C@@H](O)CN2CCC(F)(F)F)O1`?
C diff growth: 5; T cruzi growth-1: 25

Bioassay records deposited in PubChem by Broad Institute.
